From PubChem BioAssay AID1159580 (chemical genetic matrix, 2015)
The whole screen tested about 5,500 compounds, of which about 2,000 (36%) were called active. Another 18% or so got no clear call; they are omitted. Rule as the data show it: active = normalized growth mostly below about 0.91 (no sharp cut-off); inconclusive = no clear call, values can overlap the other calls; inactive = mostly above about 0.92. The list shows a part of the results.

Assay: chemical genetic growth profiling, strain panel (AID 1159580);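 also: tested at 20 µM; growth read once vehicle control cultures reached saturation at 30 °C; 1 = growth at the plate median or of vehicle wells; lower values mean less growth of the strain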
Conditions: growth OD

Measured: normalized growth

N=C(N)c1ccc(OCCCCCOc2ccc(C(=N)N)cc2)cc1
inactive: S. cerevisiae deletion strains, locus YJR043C, strain POL32, hits give low values 0.909 | S. cerevisiae deletion strains, locus YJR075W, strain HOC1, hits give low values 0.918 | S. cerevisiae deletion strains, locus YKL009W, strain mrt4, hits give low values 0.942 | S. cerevisiae deletion strains, locus YKL085W, strain MDH1 (second series), hits give low values 0.936 | S. cerevisiae deletion strains, locus YKL085W, strain MDH1, hits give low values 0.936 | S. cerevisiae deletion strains, locus YKL160W, strain elf1, hits give low values 0.948 | S. cerevisiae deletion strains, locus YKL190W, strain CNB1, hits give low values 0.959 | S. cerevisiae deletion strains, locus YKR001C, strain vps1, hits give low values 0.952 | S. cerevisiae deletion strains, locus YKR026C, strain gcn3, hits give low values 0.967 | S. cerevisiae deletion strains, locus YKR091W, strain srl3, hits give low values 0.961 | S. cerevisiae deletion strains, locus YLL001W, strain dnm1, hits give low values 0.916 | S. cerevisiae deletion strains, locus YLL026W, hits give low values 0.97 | S. cerevisiae deletion strains, locus YLL041C, strain sdh2, hits give low values 0.974 | S. cerevisiae deletion strains, locus YLR027C, strain aat2, hits give low values 0.951 | S. cerevisiae deletion strains, locus YLR039C, strain RIC1, hits give low values 1.09 | S. cerevisiae deletion strains, locus YLR058C, strain SHM2, hits give low values 0.977 | S. cerevisiae deletion strains, locus YLR102C, strain apc9, hits give low values 0.939 | S. cerevisiae deletion strains, locus YLR221C, strain rsa3, hits give low values 0.958 | S. cerevisiae deletion strains, locus YLR258W, strain gsy2, hits give low values 0.963 | S. cerevisiae deletion strains, locus YLR262C, strain YPT6 (second series), hits give low values 0.988 | S. cerevisiae deletion strains, locus YLR262C, strain YPT6, hits give low values 1.11 | S. cerevisiae deletion strains, locus YLR268W, strain sec22, hits give low values 0.887 | S. cerevisiae deletion strains, locus YLR320W, strain mms22, hits give low values 0.89 | S. cerevisiae deletion strains, locus YLR330W, strain CHS5, hits give low values 0.999 | S. cerevisiae deletion strains, locus YLR342W, strain FKS1 (second series), hits give low values 0.89 | S. cerevisiae deletion strains, locus YLR342W, strain FKS1, hits give low values 0.958 | S. cerevisiae deletion strains, locus YLR357W, strain rsc2, hits give low values 0.979 | S. cerevisiae deletion strains, locus YLR370C, strain arc18, hits give low values 0.954 | S. cerevisiae deletion strains, locus YLR371W, strain rom2, hits give low values 0.929 | S. cerevisiae deletion strains, locus YLR384C, strain iki3, hits give low values 0.944 | S. cerevisiae deletion strains, locus YML016C, strain PPZ1, hits give low values 0.991 | S. cerevisiae deletion strains, locus YML120C, strain ndi1, hits give low values 0.956 | S. cerevisiae deletion strains, locus YML124C, strain tub3, hits give low values 0.943 | S. cerevisiae deletion strains, locus YMR078C, strain ctf18, hits give low values 0.912 | S. cerevisiae deletion strains, locus YMR125W, strain sto1, hits give low values 0.949 | S. cerevisiae deletion strains, locus YMR129W, hits give low values 0.974 | S. cerevisiae deletion strains, locus YMR231W, strain pep5, hits give low values 0.965 | S. cerevisiae deletion strains, locus YMR263W, strain SAP30, hits give low values 0.93 | S. cerevisiae deletion strains, locus YNL067W, strain RPL9B, hits give low values 0.93 | S. cerevisiae deletion strains, locus YNL071W, strain lat1, hits give low values 0.957 | S. cerevisiae deletion strains, locus YNL128W, strain TEP1, hits give low values 0.926 | S. cerevisiae deletion strains, locus YNL153C, strain GIM3, hits give low values 0.958 | S. cerevisiae deletion strains, locus YNL209W, strain ssb2, hits give low values 0.948 | S. cerevisiae deletion strains, locus YNL233W, strain BNI4, hits give low values 0.927 | S. cerevisiae deletion strains, locus YNL248C, strain rpa49, hits give low values 0.955 | S. cerevisiae deletion strains, locus YNL271C, strain bni1, hits give low values 0.929 | S. cerevisiae deletion strains, locus YNL298W, strain CLA4, hits give low values 0.931 | S. cerevisiae deletion strains, locus YNL322C, strain KRE1 (second series), hits give low values 0.918 | S. cerevisiae deletion strains, locus YNL322C, strain KRE1, hits give low values 0.972 | S. cerevisiae deletion strains, locus YNR049C, strain mso1, hits give low values 0.941 | S. cerevisiae deletion strains, locus YOL006C, strain TOP1, hits give low values 1.11 | S. cerevisiae deletion strains, locus YOL012C, strain htz1 0.566 | S. cerevisiae deletion strains, locus YOL147C, strain pex11, hits give low values 0.939 | S. cerevisiae deletion strains, locus YOR001W, strain rrp6, hits give low values 0.94 | S. cerevisiae deletion strains, locus YOR061W, strain CKA2, hits give low values 0.964 | S. cerevisiae deletion strains, locus YOR069W, strain VPS5, hits give low values 0.964 | S. cerevisiae deletion strains, locus YOR070C, strain gyp1, hits give low values 0.97 | S. cerevisiae deletion strains, locus YOR080W, strain dia2, hits give low values 0.936 | S. cerevisiae deletion strains, locus YOR083W, strain WHI5, hits give low values 0.927 | S. cerevisiae deletion strains, locus YOR106W, strain vam3, hits give low values 0.997 | S. cerevisiae deletion strains, locus YOR136W, strain idh2, hits give low values 0.95 | S. cerevisiae deletion strains, locus YOR265W, strain rbl2, hits give low values 0.962 | S. cerevisiae deletion strains, locus YOR270C, strain vph1, hits give low values 1.17 | S. cerevisiae deletion strains, locus YOR290C, strain snf2, hits give low values 0.946 | S. cerevisiae deletion strains, locus YOR316C, strain cot1, hits give low values 0.943 | S. cerevisiae deletion strains, locus YPL051W, strain arl3, hits give low values 0.98 | S. cerevisiae deletion strains, locus YPL055C, strain LGE1, hits give low values 0.943 | S. cerevisiae deletion strains, locus YPL078C, strain atp4, hits give low values 1.03 | S. cerevisiae deletion strains, locus YPL106C, strain sse1, hits give low values 0.948 | S. cerevisiae deletion strains, locus YPL240C, strain hsp82, hits give low values 0.989 | S. cerevisiae deletion strains, locus YPL241C, strain CIN2, hits give low values 0.973 | S. cerevisiae deletion strains, locus YPR119W, strain clb2, hits give low values 0.934 | S. cerevisiae deletion strains, locus YPR167C, strain met16, hits give low values 0.944 | S. cerevisiae strains, strain wild type, hits give low values 0.94
active: S. cerevisiae deletion strains, locus YKL068W, hits give low values 0.92 | S. cerevisiae deletion strains, locus YLR418C, strain cdc73, hits give low values 0.789 | S. cerevisiae deletion strains, locus YML032C, strain rad52, hits give low values 0.828 | S. cerevisiae deletion strains, locus YMR058W, strain fet3, hits give low values 0.828 | S. cerevisiae deletion strains, locus YMR205C, strain PFK2, hits give low values 0.758 | S. cerevisiae deletion strains, locus YMR223W, strain ubp8, hits give low values 0.868 | S. cerevisiae deletion strains, locus YMR307W, strain GAS1, hits give low values 0.554 | S. cerevisiae deletion strains, locus YNL250W, strain rad50, hits give low values 0.894 | S. cerevisiae deletion strains, locus YNL307C, strain MCK1, hits give low values 0.811 | S. cerevisiae deletion strains, locus YNR052C, strain pop2, hits give low values 0.823 | S. cerevisiae deletion strains, locus YOR144C, strain elg1, hits give low values 0.921 | S. cerevisiae deletion strains, locus YOR184W, strain ser1, hits give low values 0.832 | S. cerevisiae deletion strains, locus YPR141C, strain kar3, hits give low values 0.905 | S. cerevisiae deletion strains, locus YPR163C, strain tif3, hits give low values 0.901 | S. cerevisiae deletion strains, strain wtn01, hits give low values 0.891
